Compound activity (PubChem)
Only a sample is shown.
aSyn UTR act: Activators via SNCA 5'UTR binding, MLPCN. alpha-synuclein 5'UTR reporter, activators screen. activity score, % (tested at 7.5 µM), hits read low. actives 7.1% (n = 300,000); in the data active means activity score below about -60%
The depositor's hits bear a star.

What do the screens show for `COc1ccc(/C=C2\COc3ccccc3C2=O)c(OC)c1`?
aSyn UTR act: -140*

How did c1cncc(-c2noc(-c3cccc4ccccc34)n2)c1 do in these assays?
aSyn UTR act: -225*

Results for O=C(CSc1nc2ccsc2c(=O)n1NC(=O)c1ccccc1)NCc1ccco1 ?
aSyn UTR act: -70*

What do the screens show for `Cc1ccc(C(=O)c2oc3ccc(Cl)cc3c2NC(=O)CN2CCN(C)CC2)cc1`?
aSyn UTR act: -108*

How did COc1ccc(NC(=O)c2cnn(-c3ccccc3)c2C)cc1OC do in these assays?
aSyn UTR act: -153*

Results for COc1ccc(NC(=O)C(=O)NCC(c2ccco2)N2CCc3ccccc32)cc1 (configuration not stated) ?
aSyn UTR act: 85

Results for O=Cc1c(OCc2ccccc2)ccc2ccccc12 ?
aSyn UTR act: -131*

Results for Nc1ccccc1-c1nc2ccccc2s1 ?
aSyn UTR act: -240*

What do the screens show for `COc1ccc(OC)c(-c2cc(C(=O)NCc3ccco3)no2)c1`?
aSyn UTR act: -69*

What do the screens show for `Cc1c(C(=O)NCCCN2CCCCC2)oc2ccc3c(c12)C(O)CC1(CCCCC1)O3` (configuration not stated)?
aSyn UTR act: 76

Results for O=C(Nc1ccc(-c2nnn(CC(=O)N3CCN(C(=O)c4ccco4)CC3)n2)cc1)c1ccccc1F ?
aSyn UTR act: -71*

Results for Nn1c(Nc2ccccc2)nc2ccccc21 ?
aSyn UTR act: -100*

How did Cc1ccc2[nH]c(C(=O)Nc3ccc(F)cc3)cc2c1 do in these assays?
aSyn UTR act: -142*

How did NC(=O)COc1ccc2cc(-c3ccc(F)cc3)c(=O)oc2c1 do in these assays?
aSyn UTR act: -75*

Results for O=C(Nc1ccon1)c1sc2cc(Cl)ccc2c1Cl ?
aSyn UTR act: -84*

Results for CC(=O)N1N=C(c2ccc(C)cc2)OC1c1ccc(C)cc1 (configuration not stated) ?
aSyn UTR act: -129*

How did CCCCCc1nnc(NC(=O)C2=COCCO2)s1 do in these assays?
aSyn UTR act: -110*

How did CCn1cc([N+](=O)[O-])c(C(=O)Nc2ccc3c(c2)OCCO3)n1 do in these assays?
aSyn UTR act: -69*

How did CC(C)c1ccc(-c2cc(C(=O)NN3CCN(C)CC3)c3ccccc3n2)cc1 do in these assays?
aSyn UTR act: -117*

What do the screens show for `Cc1csc2ncnc(N3CCN(C(=S)Nc4ccc(C(F)(F)F)cc4)CC3)c12`?
aSyn UTR act: 56

How did COc1cccc(NC(=O)c2ccccc2Br)c1 do in these assays?
aSyn UTR act: -106*

What do the screens show for `Cc1cs/c(=N/C(=S)Nc2ccccc2)n1C`?
aSyn UTR act: -115*

What do the screens show for `COc1ccc(NC(=O)c2cc(-c3ccccc3)on2)cc1`?
aSyn UTR act: -77*

How did COc1cc2[nH]c(C(=O)Nc3ccc(F)cc3)cc2c(OC)c1OC do in these assays?
aSyn UTR act: -229*

How did CC(=O)c1sc(NC(=O)c2ccc(F)cc2)nc1-c1ccccc1 do in these assays?
aSyn UTR act: -95*

How did S=C(c1ccc(-c2ccc(Cl)c(Cl)c2)o1)N1CCOCC1 do in these assays?
aSyn UTR act: -155*

How did Cc1cnc(C(=O)Nc2ccc(F)cc2)cn1 do in these assays?
aSyn UTR act: -101*

How did Clc1ccc(Cl)c2sc(N3CCOCC3)nc12 do in these assays?
aSyn UTR act: -66*

Results for COC(=O)c1ccc(NC(=O)c2nc(S(=O)(=O)Cc3cccc(C)c3)ncc2Cl)cc1 ?
aSyn UTR act: 55

What do the screens show for `CN(C)C(CNC(=O)c1ccc(C2SCCS2)cc1)c1ccccc1` (configuration not stated)?
aSyn UTR act: -100*

How did c1ccc(-n2nnc(-c3cccnc3)n2)cc1 do in these assays?
aSyn UTR act: -162*

What do the screens show for `COc1ccccc1NC(CC(=O)c1ccccc1)C(=O)OCC(=O)c1ccc(F)cc1` (configuration not stated)?
aSyn UTR act: -235*

How did Oc1ccccc1CNc1cnc2ccccc2c1 do in these assays?
aSyn UTR act: -260*

Results for CN1CCN(S(=O)(=O)c2ccc(Br)c3nsnc23)CC1 ?
aSyn UTR act: -70*

Results for CCOc1ccc(C(=O)Nc2ncccc2Cl)cc1 ?
aSyn UTR act: -116*

Results for Cc1ccc(Nc2nc(Cl)nc(NC(C)(C)C)n2)cc1 ?
aSyn UTR act: -154*

How did CC1(C)Cc2c(sc(NC(=O)c3ccccc3)c2C(=O)O)CO1 do in these assays?
aSyn UTR act: -74*

How did COc1cccc(N=CC=C2OC(C)(C)C(C)(C)O2)c1 do in these assays?
aSyn UTR act: -99*

Results for CC1CCc2c(sc(NC(=O)CSc3ncn[nH]3)c2C#N)C1 (configuration not stated) ?
aSyn UTR act: 91

Results for COc1cc(C=O)ccc1OCCSc1ccc(C)cc1 ?
aSyn UTR act: -129*

How did CCCNC(=O)c1ccc2c(=O)c(O)c(-c3ccc(OC)cc3)[nH]c2c1 do in these assays?
aSyn UTR act: 88

What do the screens show for `Cc1ccc(F)cc1NCC(=O)Nc1ccc(Br)cc1`?
aSyn UTR act: -146*

What do the screens show for `CC1CCN(C(=O)CNC(=O)c2ccc(Cl)cc2Cl)CC1`?
aSyn UTR act: -81*

How did O=C(Oc1ccc2ccc(OC(=O)N3CCCCCC3)cc2c1)N1CCCCCC1 do in these assays?
aSyn UTR act: -81*

Results for Cc1cc(C(=O)CSc2cccc[n+]2[O-])c(C)n1-c1ccc(Br)cc1 ?
aSyn UTR act: -150*

How did CCN(C(=O)COC(=O)/C=C/c1cnc2ccccc2n1)c1ccccc1 do in these assays?
aSyn UTR act: -65*

How did CCCC(=O)Nc1ccc(-c2nc3ncccc3o2)cc1 do in these assays?
aSyn UTR act: -181*

Results for Cc1ccnc(NC(=O)CSc2ccc3c(c2)OCCO3)c1 ?
aSyn UTR act: -114*

What do the screens show for `CS(=O)(=O)c1nc(-c2ccc(F)cc2)cc(C(F)(F)F)n1`?
aSyn UTR act: -126*

Results for CCCN1CCN(CCCNC(=O)c2ccc3nc(N4CCC(C)CC4)sc3c2)CC1 ?
aSyn UTR act: -169*

Results for O=C(Cc1ccccc1)c1nc2ccccc2s1 ?
aSyn UTR act: -216*

How did COc1cc(/C=N/NC(N)=S)ccc1OCc1ccc(C)cc1 do in these assays?
aSyn UTR act: -179*

How did COc1ccc(C(=O)NCC(=O)N/N=C/C(C)=C/c2ccco2)cc1OC do in these assays?
aSyn UTR act: -62*

How did O=C1/C(=C/N(C(=O)c2ccco2)c2ccc(Br)cc2)Sc2ccccc21 do in these assays?
aSyn UTR act: -241*

How did CCCCCC(=O)Nc1ccc2oc(-c3cccnc3)nc2c1 do in these assays?
aSyn UTR act: -75*

What do the screens show for `CC(=O)c1c(C)[nH]c(C(=O)NCCc2ccccc2)c1C`?
aSyn UTR act: -102*

How did Cn1c2ccc(Br)cc2c2nnc(SCC(=O)O)nc21 do in these assays?
aSyn UTR act: 62

What do the screens show for `CCn1c(C)nc2cc(C(=O)N/N=C/c3ccccc3C)ccc21`?
aSyn UTR act: -142*

Results for NC(=O)c1ccccc1NC(=O)COc1ccc2c(c1)OCO2 ?
aSyn UTR act: -87*

How did COc1ccc(NC(=O)c2ccco2)c([N+](=O)[O-])c1 do in these assays?
aSyn UTR act: -76*

What do the screens show for `COc1ccccc1Cn1nnc2c(=O)[nH]c(C3CCN(C(=O)c4ccccc4Cl)CC3)nc21`?
aSyn UTR act: 60

What do the screens show for `O=C(Cn1nc(C(=O)O)c2ccccc2c1=O)Nc1nc(-c2ccccc2)cs1`?
aSyn UTR act: -71*

How did O=C(CNC(=O)c1cn2ccccc2n1)Nc1ccc(F)c(F)c1 do in these assays?
aSyn UTR act: -209*

Results for CCC(=O)Nc1cc2nn(-c3ccc(C)cc3)nc2cc1C ?
aSyn UTR act: 80

What do the screens show for `CCCOc1ccc(/C=N/Nc2cccc([N+](=O)[O-])c2)c(O)c1`?
aSyn UTR act: -164*

What do the screens show for `O=[N+]([O-])c1cccc(-c2nc(-c3ccccc3)no2)c1`?
aSyn UTR act: -134*

Results for CN1c2ccccc2Oc2nnc(N3CCN(Cc4ccccc4)CC3)cc21 ?
aSyn UTR act: -97*
